Test results as given in PubChem BioAssay AID1794842 (National Center for Advancing Translational Sciences (NCATS), 2023).
Fewer than 10 of roughly 2,800 compounds were called active. Calls follow the shape of the dose curve; as a rule, active = well fitted curve in the direction sought with a large enough effect; inconclusive = small, poorly fitted or top-dose-only effect, or another doubt; inactive = no such curve, though single readings can be large or run the other way. Not all results are given here.

molecular target: Metallo-beta-lactamase type 2 (Klebsiella pneumoniae) (UniProt C7C422); assay: qHTS to identify inhibitors of the New Delhi Metallo-beta-lactamase (NDM): Meropenem screen against the machine-based learning selections.; also: % of control where 0% means no effect; details: Purified NDM-1, meropenem hydrolysis, absorbance 300 nm; series mostly up to 38.4 µM; activity change, negative = inhibition: at the top concentration
Text: Assay Submitter (PI): James Inglese Ph.D., Patricia Dranchak Ph.D., Mahesh Aitha Ph.D. Assay Development and Screening Technology Laboratory (ADST) National Center for Advancing Translational Sciences (NCATS), Rockville, MD National Institute of Health (NIH), Bethesda, Maryland The metallo-beta-lactamases (MBL) are a main antibiotic resistance mechanism evolved by bacteria. There is an urgent clinical need for MBL inhibitors to mitigate this growing threat. To support a machine-based learning study, qHTS has been used to experimentally test inhibitors identified by prediction tools.
PROTOCOL TABLE (as described by Inglese et al., 2007) SEQUENCE No. (e.g., 1, 2, 3, etc.); […] (e.g., enzyme, Incubation, Reagent, etc.); VALUE; DESCRIPTION Primary Screen 1; NDM-1; 4 uL of 3 nM enzyme [2 nM final] in 50 mM HEPES (pH 7.0), 1 uM […], 0.01% Tween20; Use BioRaptr to dispense into two sets of Aurora black, clear bottom high base 1536-well plates 2; Compounds; 23 nL; Use Pin Tool (Wako) to transfer DMSO control and library compounds in DMSO 3; Incubate; >30 min 4a; Reagent; 2 uL of 50 uM nitrocefin [16.7 uM final] to one set of assay plates 4b; Reagent; 2 uL of 150 uM meropenem [50 uM final] to second set of assay plates 5a; Incubate; 15 min 5b; Incubate; 30 min 6a; Detector; Absorbance at 485 nm (bandwidth = 5 nm, 25 flashes/well) on Tecan Infinity 6b; Detector; Absorbance at 300 nm (bandwidth = 5 nm, 25 flashes/well) on Tecan Infinity NOTES (numbers refer to sequence above) 1; Column 1 of each plate received assay buffer without enzyme and columns 2-48 received enzyme for a final assay concentration of 2 nM. 2; Control plate contained DMSO in columns 1, 2, 3, and 4. 3; Compound interaction with enzyme. 4; Nitrocefin and meropenem substrates were prepared in the same assay buffer as step 1 for a final assay concentration of 16.7 uM and 50 uM, respectively, and added to all wells across respective sets of assay plates. 5; Default reader settings were applied for absorbance read at 485 nm (nitrocefin) or 300 nm (meropenem), bandwidth = 5 nm, 25 flashes/well. References: Inglese J, Shamu CE, Guy RK. 2007. Reporting data from high-throughput screening of small-molecule libraries. Nat Chem Biol. doi:10.1038/nchembio0807-438 Yasgar A, Shinn P, Jadhav A, Auld D, Michael S, Zheng W, Austin CP, Inglese J, Simeonov A. 2008. Compound Management for Quantitative High-Throughput Screening. J Lab Autom 13:79 - 89. doi:10.1016/j.jala.2007.12.004

Chain of Metallo-beta-lactamase type 2 (Klebsiella pneumoniae) (C7C422 whole entry, looked up): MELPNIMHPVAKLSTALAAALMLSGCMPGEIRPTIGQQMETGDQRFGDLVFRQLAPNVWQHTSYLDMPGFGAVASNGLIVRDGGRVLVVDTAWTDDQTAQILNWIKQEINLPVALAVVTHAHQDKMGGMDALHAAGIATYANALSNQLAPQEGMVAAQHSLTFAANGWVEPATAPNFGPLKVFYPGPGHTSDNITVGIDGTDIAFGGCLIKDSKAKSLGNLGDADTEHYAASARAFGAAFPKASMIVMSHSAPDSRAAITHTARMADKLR

Activity change, negative = inhibition, inactive:
Cc1ccccc1Nc1cnc2ccc(-c3cccc(CO)c3)nn12 63.5% [at 57.5 µM]
COc1ccccc1C(O)c1nc(Nc2ccncc2)n[nH]1 (centres undefined) 13.5% [at 57.5 µM]
OC[C@]12CCCN[C@@H]1CCN(Cc1cccc(-c3ccccn3)c1)C2 1.81%
COC(=O)c1ccc2c(c1)nc1n2[C@@H](CNC(=O)NC2CCCCC2)COC1 -0.992% [at 57.5 µM]
COc1cccc(CN[C@@H]2CCC[C@@H](C(=O)NC3CCOCC3)CC(=O)N(C)C2)c1 1.5% [at 57.5 µM]
COCCNC(=O)[C@H]1CCC[C@H]1NC(=O)c1ccc(OC)cc1 0.0448%
CCS(=O)(=O)N1CCC(Cc2nc(-c3cccnc3)n[nH]2)C1 (centres undefined) 0.912%
C=CCc1cc(C2CC(=O)Nc3[nH]ncc32)cc(OCC)c1OC (centres undefined) 1.43%
O=C1CC(c2ccccc2)N(C(=O)C2CC2)CCCN(C(=O)NCc2ccccc2)CCN1 (centres undefined) 0.78%
O=C(NC[C@H]1OC[C@@H](NCc2cnc[nH]2)[C@@H]1O)C1CCCC1 10.9% [at 57.5 µM]
COc1cccc(-c2cnc3[nH]cc(CC(=O)NCc4cccnc4)c3c2)c1 -0.122% [at 57.5 µM]
Cn1ccc(NC(=O)c2cnc3c(c2)N([S+](=O)([O-])c2cccnc2)CCC3)n1 3.56% [at 57.5 µM]
CCOc1cc(=O)n2c(c1C(=O)N1CCN(c3ccc(F)cc3)CC1)CCCC2 2.67%
CC1=C[C@@H](CNC(=O)Cc2ccccc2)[C@H](C(C)C)C[C@H]1Cc1nc2ccncc2[nH]1 49.5% [at 57.5 µM]
Oc1ccccc1CN1CCNc2cnc(-c3ccccc3)cc2C1 10.3% [at 57.5 µM]
CN1C(=O)[C@@H]2C[C@@H](O)CN2C2(CN(CC3CCCCC3)C2)C1=O -2.35% [at 57.5 µM]
O=C(O)c1cccc(CN2CCN(c3ccc4nccn4n3)CC2)n1 52.5%
CCn1ccc(C(=O)N2CC(c3nnc(-c4ccc(C)cc4)o3)C3(CCOCC3)C2)n1 (centres undefined) -0.487%
O=C(Nc1ccsc1)N[C@H]1C[C@H]2C(=O)NC[C@@H](CCC(=O)N3CCCCC3)N2C1 6.97% [at 57.5 µM]
O=C(Cc1ccccc1F)N1CCC(Oc2ncccc2C(=O)N2CCCCC2)C1 (centres undefined) -2.69%
CC1=C[C@@H](CNCc2ccncc2)[C@H](C(C)C)C[C@H]1Cc1nnc(-c2ccc(C)cc2)o1 0.0973% [at 57.5 µM]
Cc1ccccc1-c1[nH]nc2ncc(-c3ccccc3O)nc12 0.134% [at 57.5 µM]
CN1CCCC2(CCN(S(=O)(=O)c3ccc(F)c(F)c3F)C2)C1=O (centres undefined) -0.416%
CN1CCC(N2CCC[C@H]2C(=O)NCc2cc3n(n2)CCCNC3)CC1 44.8%
O=C(O)C1(Oc2ccc3ccccc3c2)CCN(Cc2ccsc2)CC1 -0.232%
COc1cccc(CN2CCCC3(CCN(C(=O)c4ccc(OC)nc4OC)C3)C2)c1 (centres undefined) -0.954%
COc1ccc(-c2noc([C@@H]3C[C@@H](O)CN3Cc3ncc[nH]3)n2)cc1 -1.76% [at 57.5 µM]
CC(C)(O)CCc1cccc(C(=O)NCCNc2cccnc2)c1 6.29%
COc1cccc(S(=O)(=O)N2C[C@@H](C)[C@](O)(C3CCC3)C2)c1 -1.22%
O=C(O)[C@@H]1CN(C(=O)c2ccc(=O)[nH]c2)C[C@H]1c1ccc2c(c1)OCO2 4.89%
COC[C@H]1CCCN1Cc1nc(C2(O)CCN(Cc3ccccc3O)CC2)cs1 38.3% [at 57.5 µM]
O=C(NCc1ccccc1)N1CCCCC1c1nc(-c2cnccn2)n[nH]1 (centres undefined) 32.3%
CN1CC2(CCN(C(=O)c3ccccc3-c3nn[nH]n3)CC2)CC1C(=O)O (centres undefined) 57.1%
Nc1ccsc1C(=O)N[C@H](Cc1ccncc1)C1CC(O)C1 (some centres undefined) 49.4%
O=C(NC[C@H]1O[C@@H](CC(=O)N2CCOCC2)[C@H](O)[C@@H]1O)Nc1ccc(F)cc1F 8.7% [at 57.5 µM]
CCn1nc(C)cc1C(=O)N1CCOC[C@H](Oc2cccnc2)C1 -2.79% [at 57.5 µM]
O=c1n(-c2ccc([N+](=O)[O-])cc2)nc2n1CCN(Cc1cccc3ccccc13)C2 6.62%
Cn1cccc1C(=O)N1CC[C@H](NC(=O)NC2CCCCC2)[C@H]1C(=O)N1CCC[C@@H]1C(N)=O 1.12%
N#Cc1ccc(C(=O)N2C[C@@H]3C[C@H](C2)c2c(/C=C/c4ccc(Cl)cc4)ccc(=O)n2C3)cc1 -0.813%
NC(=O)C1(N2CCCCC2)CCN(Cc2cc3n(n2)CCNC3)CC1 58.6%
CC(C)(CO)CNC(=O)c1cnc2c(c1)N([S+](=O)([O-])c1cccnc1)CCC2 2.99% [at 57.5 µM]
Cc1nn(C)c2ncc(C(=O)O)c(NC3CC(c4cc(=O)[nH]cn4)C3)c12 (centres undefined) 7.09%
Oc1cccc(CN2CCCC23CCN(c2ccc(C(F)(F)F)cn2)CC3)c1 -0.547%
O=C(O)CCC(=O)N[C@H]1CCN2C(=O)c3cc(-c4ccc(Cl)cc4)ccc3NC(=O)[C@H]12 12.6% [at 57.5 µM]
